Measurements reported in the supplement of paper PMC10681739.

target: T1, ETS1 (UniProt P14921); assay: TF binding intensity (PBM fluorescence), negative control probe (arbitrary fluorescence units); higher = stronger binding
T1 sequence: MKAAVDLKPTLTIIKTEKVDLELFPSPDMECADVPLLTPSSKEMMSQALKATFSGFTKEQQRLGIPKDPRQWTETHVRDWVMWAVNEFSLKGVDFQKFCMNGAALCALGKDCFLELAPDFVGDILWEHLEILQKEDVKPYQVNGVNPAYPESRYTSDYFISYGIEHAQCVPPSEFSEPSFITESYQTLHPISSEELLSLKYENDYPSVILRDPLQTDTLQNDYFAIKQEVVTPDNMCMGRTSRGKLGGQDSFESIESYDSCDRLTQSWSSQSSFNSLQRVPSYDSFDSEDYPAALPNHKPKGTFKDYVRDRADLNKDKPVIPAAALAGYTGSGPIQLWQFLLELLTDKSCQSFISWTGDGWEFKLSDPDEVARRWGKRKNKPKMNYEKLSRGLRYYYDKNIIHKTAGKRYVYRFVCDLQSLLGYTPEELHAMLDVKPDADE
Method: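 gcPBM negative-control 36-bp genomic probes lacking TF binding sites. Each was incubated with recombinant human ETS1 or RUNX1 alone and detected by antibody fluorescence. Values are medians over replicate spots (4 spots for the ETS1-RUNX1 arrays, 3 for the ETS1-ETS1 array). The probes sit in constant array flanks that are not printed.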

Row | Sequence | TF binding intensity
1 | ACTTTCTATGAGGCTGCCACTCCTGGTACCACACAT (protein concentration 10 nM) | 133
2 | ATGGCTGGGTCAGAGCGGCCTGTCAGCCCGGCTGGA (protein concentration 10 nM) | 98
3 | CTTGGTGTGTCTGAAGAAAGATCAGAAGGCTGGCAT (protein concentration 10 nM) | 123
4 | ACGACTCTTCCCAAGCAGCGGGAGGATCTAGGCCCA (protein concentration 10 nM) | 102
5 | ACAGGCCCTCCAGGTGTTGAAACCATGCTGGGCTGA (protein concentration 10 nM) | 102
6 | AGAAGCTTGGCTTGGTCTGCGCCTCCTCCCGTGCCT (protein concentration 10 nM) | 101
7 | ACTGCGCGCAGGGCCTGCAGCGGCAGCTGGACTGGG (protein concentration 10 nM) | 120
8 | GTTTATTGCCCACAACATGTCAGGCACAGTGGGAAG (protein concentration 10 nM) | 132
9 | GTGTCTGCCTCATTGGCGAAGGCCAGCCTCTGAGCC (protein concentration 10 nM) | 140
10 | AGTATGAGTTTGAATACACAGAACCTTTCTCATTCT (protein concentration 10 nM) | 106
11 | AAACTAATCAGAATTTAACATCATACATAAATGGCA (protein concentration 10 nM) | 116
12 | GAAGTTTCAAGATGTAGTAGTTAAAGTATTAACTTA (protein concentration 10 nM) | 113
13 | GCAGTGAGCTGAGATCACACCATTGCACTCCAGCCT (protein concentration 10 nM) | 135
14 | TAAATAAATAAACACTTTAGCACATTGACTTTAGAG (protein concentration 10 nM) | 111
15 | GGCTGGTAGAAATACTGCGGCTAATAAAGGCGTGGA (protein concentration 1 nM) | 425
16 | TTCTTTGACTCACTATGCGGGTTGGTACATCTGGGG (protein concentration 1 nM) | 476
17 | TTCATAACGTTATACACCACAATGCTAAAAAAATGA (protein concentration 1 nM) | 672
18 | AGCTTTCCAAGTTTTTGTGGGCAACATCAACTGTTC (protein concentration 1 nM) | 486
19 | CACAATAAAGCCGCAACCGCAGGAGGCAGAAGGGTG (protein concentration 1 nM) | 793
20 | CATAGTTGCACCTGGTCTACTTTGCTGTCAATTTGT (protein concentration 10 nM) | 126

Row | Sequence | TF binding intensity
21 | GTTTGGCTTTCAGAGTGTGGTTTGGATTCCTAACAG (protein concentration 1 nM) | 450
22 | TGCCAGGGTGTAATTTTTCCCACTTTCACCTCCTTC (protein concentration 10 nM) | 128
23 | ATTCTTCTAATAATCCAGTTTGAGTGGATCCTCTGT (protein concentration 10 nM) | 112
24 | TATCTTTATCATGATCCATTAAAGATGACAGAACTA (protein concentration 10 nM) | 127
25 | CTTTCTAAAGAGAAAAGCTCCTTTGTACCACGTGTC (protein concentration 10 nM) | 103
26 | CTTGACAGAGGTATGTGCTAGGATTGAATATGTGGG (protein concentration 10 nM) | 131
27 | TCCTCACGAATCTCTCTACTTCTGTTCTTGCCCATC (protein concentration 10 nM) | 135
28 | CACAGGTTCTTCTTCAAGGGCAGGGCACTGCACCTT (protein concentration 10 nM) | 110
29 | GACCACAGGGACCCATGCCAGTCAGATAAAAATAAC (protein concentration 10 nM) | 141
30 | AGGCCTGTAGCATTTAGCTGGCCTCTGAGGAATAAC (protein concentration 10 nM) | 101
31 | ATATTCTCTTACATAACCACAGTACATTTATCAGCC (protein concentration 1 nM) | 573
32 | CAGGCATCTGTCATGCCCAGTAATTAATTGCTCCAA (protein concentration 10 nM) | 117
33 | CTGTTGTTTGACTTTAGTCATCTCCTACTTTTATAG (protein concentration 10 nM) | 137
34 | ACTGATCATCTGAAATGTGGCTAGTGTGAAAATGAA (protein concentration 1 nM) | 532
35 | CCCCTGTGCAACCTTTCATTCCCTAAGCCACTTTTC (protein concentration 10 nM) | 139
36 | TAGGTTCTAGCCTGCTTAGCTAGAGTTTAGTTTATT (protein concentration 10 nM) | 110
37 | AAGTCCCTCCTCTAAACCACTTTGATGAGGACCAAA (protein concentration 1 nM) | 387
38 | AAGCCTGGAGTTGGGGTGGTGGGGTGAGAATCAGCC (protein concentration 10 nM) | 170
39 | TTCTAAAGAAATCACAGTCAAATCTACCATTTGCGT (protein concentration 10 nM) | 99.5
40 | TGATCTTTGCTTTGCTTTTTGAAAGATCTGGCAAGG (protein concentration 10 nM) | 104
